Experimental data taken from PubChem BioAssay AID1159580 (chemical genetic matrix, 2015).
Out of some 5,500 compounds screened, about 2,000 (36%) were called active. Not shown: some 18% with an inconclusive outcome. Rule as the data show it: active = normalized growth mostly below about 0.91 (no sharp cut-off); inconclusive = no clear call, values can overlap the other calls; inactive = mostly above about 0.92. Some of the results follow.

Assay: chemical genetic growth profiling, strain panel (AID 1159580);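 also: tested at 20 µM; growth read once vehicle control cultures reached saturation at 30 °C; 1 = growth at the plate median or of vehicle wells; lower values mean less growth of the strain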
Conditions: growth OD

Measured: normalized growth

Nc1ccc(S(=O)(=O)Nc2ccc(Cl)nn2)cc1
inactive: S. cerevisiae deletion strains, locus YJR043C, strain POL32, hits give low values 0.991 | S. cerevisiae deletion strains, locus YJR066W, strain TOR1, hits give low values 0.926 | S. cerevisiae deletion strains, locus YKL009W, strain mrt4, hits give low values 1.03 | S. cerevisiae deletion strains, locus YKL068W, hits give low values 0.998 | S. cerevisiae deletion strains, locus YKL085W, strain MDH1 (second series), hits give low values 0.992 | S. cerevisiae deletion strains, locus YKL085W, strain MDH1, hits give low values 0.992 | S. cerevisiae deletion strains, locus YKL160W, strain elf1, hits give low values 0.966 | S. cerevisiae deletion strains, locus YKL190W, strain CNB1, hits give low values 1.01 | S. cerevisiae deletion strains, locus YKR001C, strain vps1, hits give low values 0.995 | S. cerevisiae deletion strains, locus YKR026C, strain gcn3, hits give low values 0.982 | S. cerevisiae deletion strains, locus YKR091W, strain srl3, hits give low values 0.996 | S. cerevisiae deletion strains, locus YLL001W, strain dnm1, hits give low values 0.981 | S. cerevisiae deletion strains, locus YLL026W, hits give low values 0.998 | S. cerevisiae deletion strains, locus YLL041C, strain sdh2, hits give low values 0.989 | S. cerevisiae deletion strains, locus YLR027C, strain aat2, hits give low values 0.995 | S. cerevisiae deletion strains, locus YLR039C, strain RIC1, hits give low values 1.06 | S. cerevisiae deletion strains, locus YLR058C, strain SHM2, hits give low values 1.01 | S. cerevisiae deletion strains, locus YLR102C, strain apc9, hits give low values 1 | S. cerevisiae deletion strains, locus YLR113W, strain HOG1, hits give low values 0.984 | S. cerevisiae deletion strains, locus YLR221C, strain rsa3, hits give low values 0.991 | S. cerevisiae deletion strains, locus YLR258W, strain gsy2, hits give low values 0.991 | S. cerevisiae deletion strains, locus YLR262C, strain YPT6 (second series), hits give low values 0.986 | S. cerevisiae deletion strains, locus YLR262C, strain YPT6, hits give low values 1.06 | S. cerevisiae deletion strains, locus YLR268W, strain sec22, hits give low values 1 | S. cerevisiae deletion strains, locus YLR320W, strain mms22, hits give low values 0.969 | S. cerevisiae deletion strains, locus YLR330W, strain CHS5, hits give low values 1.01 | S. cerevisiae deletion strains, locus YLR342W, strain FKS1 (second series), hits give low values 1.05 | S. cerevisiae deletion strains, locus YLR342W, strain FKS1, hits give low values 0.98 | S. cerevisiae deletion strains, locus YLR357W, strain rsc2, hits give low values 0.978 | S. cerevisiae deletion strains, locus YLR370C, strain arc18, hits give low values 0.984 | S. cerevisiae deletion strains, locus YLR371W, strain rom2, hits give low values 1 | S. cerevisiae deletion strains, locus YLR384C, strain iki3, hits give low values 0.993 | S. cerevisiae deletion strains, locus YLR418C, strain cdc73, hits give low values 1.03 | S. cerevisiae deletion strains, locus YML016C, strain PPZ1, hits give low values 1 | S. cerevisiae deletion strains, locus YML032C, strain rad52, hits give low values 1.01 | S. cerevisiae deletion strains, locus YML120C, strain ndi1, hits give low values 0.983 | S. cerevisiae deletion strains, locus YML124C, strain tub3, hits give low values 1.01 | S. cerevisiae deletion strains, locus YMR058W, strain fet3, hits give low values 0.987 | S. cerevisiae deletion strains, locus YMR078C, strain ctf18, hits give low values 1.01 | S. cerevisiae deletion strains, locus YMR125W, strain sto1, hits give low values 0.984 | S. cerevisiae deletion strains, locus YMR129W, hits give low values 0.986 | S. cerevisiae deletion strains, locus YMR205C, strain PFK2, hits give low values 0.97 | S. cerevisiae deletion strains, locus YMR223W, strain ubp8, hits give low values 1.04 | S. cerevisiae deletion strains, locus YMR231W, strain pep5, hits give low values 0.987 | S. cerevisiae deletion strains, locus YMR263W, strain SAP30, hits give low values 0.995 | S. cerevisiae deletion strains, locus YMR307W, strain GAS1, hits give low values 1.04 | S. cerevisiae deletion strains, locus YNL067W, strain RPL9B, hits give low values 0.983 | S. cerevisiae deletion strains, locus YNL071W, strain lat1, hits give low values 0.995 | S. cerevisiae deletion strains, locus YNL183C, strain NPR1, hits give low values 0.927 | S. cerevisiae deletion strains, locus YNL209W, strain ssb2, hits give low values 0.999 | S. cerevisiae deletion strains, locus YNL233W, strain BNI4, hits give low values 0.989 | S. cerevisiae deletion strains, locus YNL248C, strain rpa49, hits give low values 0.994 | S. cerevisiae deletion strains, locus YNL250W, strain rad50, hits give low values 1.03 | S. cerevisiae deletion strains, locus YNL271C, strain bni1, hits give low values 1 | S. cerevisiae deletion strains, locus YNL298W, strain CLA4, hits give low values 1 | S. cerevisiae deletion strains, locus YNL307C, strain MCK1, hits give low values 1.01 | S. cerevisiae deletion strains, locus YNL322C, strain KRE1 (second series), hits give low values 0.976 | S. cerevisiae deletion strains, locus YNR049C, strain mso1, hits give low values 0.995 | S. cerevisiae deletion strains, locus YNR052C, strain pop2, hits give low values 1.01 | S. cerevisiae deletion strains, locus YOL006C, strain TOP1, hits give low values 0.951 | S. cerevisiae deletion strains, locus YOL012C, strain htz1 1.39 | S. cerevisiae deletion strains, locus YOL147C, strain pex11, hits give low values 1 | S. cerevisiae deletion strains, locus YOR001W, strain rrp6, hits give low values 0.995 | S. cerevisiae deletion strains, locus YOR061W, strain CKA2, hits give low values 1 | S. cerevisiae deletion strains, locus YOR069W, strain VPS5, hits give low values 1.01 | S. cerevisiae deletion strains, locus YOR070C, strain gyp1, hits give low values 0.991 | S. cerevisiae deletion strains, locus YOR080W, strain dia2, hits give low values 0.979 | S. cerevisiae deletion strains, locus YOR083W, strain WHI5, hits give low values 0.96 | S. cerevisiae deletion strains, locus YOR106W, strain vam3, hits give low values 0.959 | S. cerevisiae deletion strains, locus YOR136W, strain idh2, hits give low values 0.995 | S. cerevisiae deletion strains, locus YOR144C, strain elg1, hits give low values 0.995 | S. cerevisiae deletion strains, locus YOR184W, strain ser1, hits give low values 1.02 | S. cerevisiae deletion strains, locus YOR231W, strain MKK1, hits give low values 0.991 | S. cerevisiae deletion strains, locus YOR265W, strain rbl2, hits give low values 0.999 | S. cerevisiae deletion strains, locus YOR270C, strain vph1, hits give low values 0.994 | S. cerevisiae deletion strains, locus YOR290C, strain snf2, hits give low values 0.985 | S. cerevisiae deletion strains, locus YOR316C, strain cot1, hits give low values 0.997 | S. cerevisiae deletion strains, locus YPL051W, strain arl3, hits give low values 0.98 | S. cerevisiae deletion strains, locus YPL078C, strain atp4, hits give low values 0.982 | S. cerevisiae deletion strains, locus YPL106C, strain sse1, hits give low values 0.969 | S. cerevisiae deletion strains, locus YPL240C, strain hsp82, hits give low values 0.978 | S. cerevisiae deletion strains, locus YPL256C, strain CLN2, hits give low values 0.962 | S. cerevisiae deletion strains, locus YPR119W, strain clb2, hits give low values 0.999 | S. cerevisiae deletion strains, locus YPR141C, strain kar3, hits give low values 0.995 | S. cerevisiae deletion strains, locus YPR163C, strain tif3, hits give low values 1.01 | S. cerevisiae deletion strains, locus YPR167C, strain met16, hits give low values 1 | S. cerevisiae deletion strains, strain wtn01, hits give low values 1.02 | S. cerevisiae strains, strain wild type, hits give low values 1.01
